SMILES strings stand for the structures. In all, about 110,000 compounds were measured (“z-score”: median about -0.1, highest 2% from about 2 on). The full list was thinned out, with the highest values kept by preference. The source made the active and inactive calls.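 Rule for the calls: active = z-score in the third read window above 3 or below -3; inactive = the rest.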

The values that follow come from PubChem BioAssay AID488969 (Vanderbilt High Throughput Screening Facility, 2010).

The target of this assay is Metabotropic glutamate receptor 8 (Rattus norvegicus) (UniProt P70579). Nature of the assay: mGluR8 Gi/Go-coupled signaling modulation – cell-based, rat, thallium flux, HTS, primary screen (AID 488969). The following applies: HEK293 rat mGluR8, GIRK (G protein-gated inwardly rectifying potassium channel) thallium flux, FluoZin2; at 10 µM; stronger effect = higher value; submaximal glutamate (EC20) added with thallium.
Sequence of Metabotropic glutamate receptor 8 (Rattus norvegicus) (P70579 whole entry, looked up): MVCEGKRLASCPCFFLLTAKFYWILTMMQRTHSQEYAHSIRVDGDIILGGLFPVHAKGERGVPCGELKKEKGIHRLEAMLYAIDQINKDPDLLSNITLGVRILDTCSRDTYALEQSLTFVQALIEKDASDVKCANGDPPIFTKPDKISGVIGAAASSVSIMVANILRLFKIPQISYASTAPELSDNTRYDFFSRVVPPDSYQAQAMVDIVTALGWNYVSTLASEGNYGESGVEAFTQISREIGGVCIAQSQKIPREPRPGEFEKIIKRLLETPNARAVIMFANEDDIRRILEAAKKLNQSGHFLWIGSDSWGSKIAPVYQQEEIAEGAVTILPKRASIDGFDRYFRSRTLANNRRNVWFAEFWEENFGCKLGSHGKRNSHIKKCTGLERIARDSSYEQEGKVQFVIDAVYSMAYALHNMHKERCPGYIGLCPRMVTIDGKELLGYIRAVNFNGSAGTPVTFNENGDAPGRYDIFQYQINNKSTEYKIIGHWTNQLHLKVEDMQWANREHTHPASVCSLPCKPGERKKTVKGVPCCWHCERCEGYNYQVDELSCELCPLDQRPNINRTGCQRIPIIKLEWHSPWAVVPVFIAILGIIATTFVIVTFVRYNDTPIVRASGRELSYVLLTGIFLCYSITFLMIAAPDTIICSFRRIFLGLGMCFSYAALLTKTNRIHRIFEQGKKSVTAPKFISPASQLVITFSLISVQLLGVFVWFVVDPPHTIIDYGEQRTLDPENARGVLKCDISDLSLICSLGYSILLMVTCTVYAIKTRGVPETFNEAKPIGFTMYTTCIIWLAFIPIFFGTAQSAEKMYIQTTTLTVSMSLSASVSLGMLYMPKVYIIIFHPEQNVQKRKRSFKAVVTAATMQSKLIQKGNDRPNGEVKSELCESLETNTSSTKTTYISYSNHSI
The compound `O=C(Oc1ccnc2cc(Cl)ccc12)N1CCOCC1` gave a z-score of -0.719.
As for `CCOC(=O)c1ccc(NC(=S)Nc2ccccc2)cc1`, the figure is 1.7; as for `COc1ccccc1N(CC(=O)NCc1cccnc1)S(C)(=O)=O`, 0.0794; as for `N#Cc1c[nH]n2c(=O)c3c(nc12)CCCC3`, -0.482.
As for `NC(=O)CCn1nc(-c2ccc(Cl)cc2)c2ccccc2c1=O`, the figure is -0.686.
For `CCCCC(=O)Nc1cc(C(=O)NCCc2ccccc2)ccc1Cl`, the z-score was 0.145.
Consider `Cc1ccc(-n2cc[nH]c2=S)cc1C`, for which the z-score was determined as 1.42.
As for `CN(C)CC1CCCCC1C1(O)c2ccccc2CSc2sccc21` (configuration not stated), the figure is 1.47.
As for `CCOC(=O)c1cnn2c(C)cc(-c3ccc(F)cc3)nc12`, the figure is -0.151; as for `Cc1cccc(Nc2nc(NCc3ccco3)c3ccccc3n2)c1`, 0.729; as for `CCOC(=O)c1nc2cc3n(c(CC(C)C)c-2c1C)CC(C)=C3C`, 0.604.
As for `CC(=O)c1cccc(NC(=O)c2ccco2)c1`, the figure is -0.295; as for `O=C(CSc1nc(C2CC2)nc2ccccc12)NCc1ccc2c(c1)OCO2`, -0.21; as for `CCOc1ccc(C(=O)NCC(=O)OC2CCOC2=O)cc1OCC` (configuration not stated), -0.823.
Compound `S=c1[nH]nc(-c2ccc(Br)cc2)n1Cc1ccco1` returned a z-score of 2.41.
As for `Cc1cc(NC(=O)c2cccc(S(=O)(=O)N3CCCCCC3)c2)no1`, the figure is 0.223; as for `CCN(CC)c1nc2ccccc2c(N)c1-c1ccccc1`, 0.0637.
As for `COCCSc1nnc(NC(=O)Cc2cccs2)s1`, the figure is 0.124; as for `Cc1ccc(-c2cc(C(=O)Nc3cc(C)on3)c3ccccc3n2)cc1`, -0.321; as for `CC(=O)Nc1ccc(Oc2nc(C)cc(C)n2)cc1`, 0.187.
As for `CC(C)Cn1cnc2c(c(-c3ccccc3)c(-c3ccccc3)n2Cc2ccco2)c1=N`, the figure is 3.58 (active); as for `CCN1CCCC1CNC(=O)C(=O)Nc1ccccc1OC` (configuration not stated), 0.00956.
`CCSC(=O)NC12CC3CC(CC(C3)C1)C2` showed a z-score of -0.316.
As for `COCCNC(=O)c1ccc(C(=O)C(=O)c2ccccc2)cc1`, the figure is -0.189.
Take `COc1cc2cnncc2cc1OC`: the z-score is 3.21 (active).
As for `OCCNCCOc1ccccc1-c1ccccc1`, the figure is -0.00757; as for `COC(=O)c1cc(O)c(OCc2ccccc2)c(O)c1`, -0.276; as for `Cc1ccc(NCC(=O)Nc2cccc(S(=O)(=O)N(C)C)c2)c(Cl)c1`, 4.79 (active).
On to `Cc1ccccc1NS(=O)(=O)c1ccc(OCCNS(C)(=O)=O)cc1`, for which the z-score was -0.0428.
In turn, `COc1ccc(/C=N/NC(=S)NC2CCS(=O)(=O)C2)cc1` (configuration not stated) came in with a z-score of -0.113.
Consider `Cc1ccc(C)c(NC(=O)c2cc(-c3ccccc3)nn2-c2ccccc2)c1`, for which the z-score was determined as 2.08.
For the compound `CCc1ccc(/C=C/C(=O)c2cc(Br)ccc(=O)c2O)cc1`, the z-score was 2.17.
The compound `O=C(COc1cccc(Cl)c1)NNC(=S)Nc1ccccc1` returned a z-score of 0.593.
Compound `O=C(CSc1nnc(-c2ccccc2)n1-c1ccccc1)N1c2ccccc2Sc2ccccc21` came in with a z-score of -1.52.
As for `CCOC(=O)c1ccccc1Nc1cn(C(C)=O)c2ccccc12`, the figure is 2.73; as for `N#CCCN(Cc1ccccc1)C(=S)Nc1ccccc1`, -0.262; as for `CC(C)OC(=O)c1c(NS(=O)(=O)c2ccccc2)sc2c1CCCC2`, 12.3 (active).
Take `c1ccc(-n2nnnc2NC2CCCCC2)cc1`: the z-score is -0.018.
For `CCOCCCNC(=O)CN1C(=O)CSc2cc(S(=O)(=O)N3CCCCCC3)ccc21`, the z-score is -0.263.
As for `COc1ccccc1NC(=S)N/N=C/c1cccc(C)c1`, the figure is 0.651; as for `C/C(=N/NC(=O)c1ccc2c(c1)OCO2)c1ccc(NC(=O)C(F)(F)F)cc1`, -0.151; as for `O=C(O)CCn1c(SCc2cccc3ccccc23)nc2ccccc21`, 2.1.
As for `CCCn1c(=N)n(CC(=O)c2ccco2)c2ccccc21`, the figure is -0.051; as for `O=C(CCNc1cc(Cl)cc(Cl)c1)c1cccs1`, 0.0113.
As for `CC(=O)NC(c1cccs1)c1cc([N+](=O)[O-])c2cccnc2c1O` (configuration not stated), the figure is -1.44.
In turn, `CCC(C(=O)NC1CCCC1)N(C(=O)Cn1nnc(-c2ccc(C)cc2)n1)C1CCCC1` (configuration not stated) showed a z-score of -0.114.
As for `Nc1cc(-c2ccc(Cl)cc2)nn1S(=O)(=O)c1ccc(Cl)cc1`, the figure is -0.0623; as for `O=C(O)CCCN1C(=O)C2C3CCC(O3)C2C1=O` (configuration not stated), -0.35; as for `CCCCn1c(SCC(=O)NCc2ccco2)nc2ccccc2c1=O`, 6.36 (active).
As for `Cc1cc(C)n(-c2nc(NCCC(C)C)c3c4c(sc3n2)COC(C)(C)C4)n1`, the figure is -0.867.
As for `O=C1CC(c2ccncc2)c2cc3c(cc2N1)OCO3` (configuration not stated), the figure is 0.106; as for `Cc1ccccc1Nc1nc2ccccc2s1`, 0.103; as for `O=C(COc1ccccc1Cl)NCCCN1CCOCC1`, 1.3.
Compound `CCCNC(=O)C(=O)Nc1ccc(N(C)C)cc1` came in with a z-score of -0.0526.
On to `CN1CCN(Cc2cccc(Oc3ccc(Cl)cc3)c2)CC1`, for which the z-score is 4 (active).
As for `CCN(CC)C(=O)CSc1nnc(CCNC(=O)OC(C)(C)C)o1`, the figure is 0.491.
As for `O=C(NCc1cccs1)C1CCN(S(=O)(=O)c2cccs2)CC1`, the figure is -0.232; as for `CC1C/C(=N/N=C2/NC(=O)CS2)CC(C)(C)C1` (configuration not stated), -0.18.
As for `COc1ccc2c(C(=O)CN3CC(C)OC(C)C3)c[nH]c2c1` (configuration not stated), the figure is -0.0527.
Take `CCNC(=S)N/N=C/c1cc(C)ccc1C`: the z-score is 2.43.
As for `Cc1ccnc2nc(C(=O)Nc3ccc(N4CCOCC4)cc3)nn12`, the figure is 0.0976; as for `Cc1cccc(NC(=O)c2sccc2-n2cccc2)c1C`, -0.81; as for `O=C1CCCc2sccc2N1`, -0.164.
As for `O=C(Nc1ccccc1N1CCCCC1)c1ccco1`, the figure is -0.657.
As for `Cc1ccc(C(=O)O/N=C\c2ccc(N3CCOCC3)c([N+](=O)[O-])c2)cc1`, the figure is -0.0662; as for `CN1CCN(C(=O)c2cc(-c3ccccc3)on2)CC1`, 0.0853; as for `O=C(NCCCn1ccnc1)Nc1ccc(Cl)c(Cl)c1`, 3.92 (active).
Turning to `CCSc1nc(N)c(C#N)c(-c2ccco2)c1C#N`, the z-score is -0.377.
As for `CCOC(=O)Nc1sc2c(c1C(=O)OCC)CCC2`, the figure is 0.418; as for `O=C(NCCOCCOCCNC(=O)c1cccnc1)c1cccnc1`, 0.119; as for `COc1cc(NC(=O)CSCC(=O)Nc2cccc(C(F)(F)F)c2)c(Cl)cc1Cl`, -0.193.
Take `COC(=O)c1ccc(NC(=S)Nc2ccccc2)cc1`: the z-score is 0.0759.
